The values below come from PubChem BioAssay AID1211 (NMMLSC, 2008).

Active and inactive are the calls of the source. The rule behind the calls is not given here.

The test has as its target Estrogen receptor (Homo sapiens) (UniProt P03372). Kind of test: displacement of fluorescent estrogen from ERalpha – cell-based, Cos7 ERalpha-GFP, flow cytometry, primary screen (AID 1211).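 Note: 0% = DMSO vehicle wells and 100% = no E2-Alexa633 signal left.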 To be noted: fluorescent ligand competition, stronger effect = higher value. (Flow cytometry measures light scatter and fluorescence of single cells or particles in a stream.)

Estrogen receptor (Homo sapiens), sequence (P03372 whole entry, looked up): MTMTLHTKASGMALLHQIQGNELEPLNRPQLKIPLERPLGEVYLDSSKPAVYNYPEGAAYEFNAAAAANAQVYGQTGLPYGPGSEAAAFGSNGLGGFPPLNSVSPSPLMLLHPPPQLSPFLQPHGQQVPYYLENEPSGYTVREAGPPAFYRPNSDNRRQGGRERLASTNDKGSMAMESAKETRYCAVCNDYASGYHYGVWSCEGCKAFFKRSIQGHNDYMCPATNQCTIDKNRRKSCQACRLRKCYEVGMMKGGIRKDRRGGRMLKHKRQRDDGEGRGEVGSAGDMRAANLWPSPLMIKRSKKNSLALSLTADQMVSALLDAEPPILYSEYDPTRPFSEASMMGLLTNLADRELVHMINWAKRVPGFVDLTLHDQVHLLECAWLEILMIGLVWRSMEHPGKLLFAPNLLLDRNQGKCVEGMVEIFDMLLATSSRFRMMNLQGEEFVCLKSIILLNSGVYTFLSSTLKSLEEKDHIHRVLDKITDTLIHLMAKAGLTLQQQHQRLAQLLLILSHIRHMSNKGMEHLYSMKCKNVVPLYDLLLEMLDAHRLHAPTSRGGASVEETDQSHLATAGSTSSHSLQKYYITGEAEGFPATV

Consider `Oc1ccc(/C=N/n2c(-c3ccco3)csc2=Nc2cccnc2)c(O)c1`, for which the inhibition of ligand binding reads like this: (at 10 µM) 49% (inactive); (binding inhibition, at 0.1 µM) 21%.

Turning to `CCCCNS(=O)(=O)c1ccc(NC(=O)C(Sc2ccccc2)c2ccccc2)cc1` (stereo not drawn), the inhibition of ligand binding reads like this: (at 10 µM) 25% (inactive); (binding inhibition, at 0.1 µM) 21%.

For the compound `Cc1nn(-c2ccccc2)c(/N=C/c2ccc(O)cc2)c1-c1ccccc1`, the inhibition of ligand binding is 77% (active) (at 10 µM) and 50% (binding inhibition, at 0.1 µM).

With `CCc1ccc2c(c1)[C@H]1OCC[C@H]1[C@@H](c1cccs1)N2`, the inhibition of ligand binding is 0% (inactive) (at 10 µM) and 21% (binding inhibition, at 0.1 µM).

Consider `COc1ccc(C2Nc3ccccc3C(=O)N2c2ccc(C)cc2)cc1COc1ccccn1` (stereo not drawn), for which the inhibition of ligand binding is 27% (inactive) (at 10 µM) and 11% (binding inhibition, at 0.1 µM).

As for `CCN(CC)CCCNC(=O)c1nn(-c2ccccc2OC)c(=O)c2ccccc12`, the inhibition of ligand binding is, setting by setting: (at 10 µM) 39% (inactive); (binding inhibition, at 0.1 µM) 62%.

On to `Cc1ccc(S(=O)(=O)NCCn2c(C)cc3ccccc32)cc1`, for which the inhibition of ligand binding was 49% (inactive) (at 10 µM) and 17% (binding inhibition, at 0.1 µM).

In the case of `COc1ccc(NC(=O)CN(c2ccccc2)S(=O)(=O)N(C)C)cc1OC`, the inhibition of ligand binding reads like this: (at 10 µM) 16% (inactive); (binding inhibition, at 0.1 µM) 16%.

As for `COc1cc(C2CC(=O)c3c(ccc4ccccc34)N2)ccc1O` (stereo not drawn), the inhibition of ligand binding is 0% (inactive) (at 10 µM) and 12% (binding inhibition, at 0.1 µM).

For the compound `CCc1ccc2[nH]c(=O)c(C3C(C#N)=C(N)Oc4c3ccc3cccnc43)cc2c1` (stereo not drawn), the inhibition of ligand binding (at 10 µM) is 30% (inactive) and the inhibition of ligand binding (binding inhibition, at 0.1 µM) was found to be 37%.

As for `COc1cccc(-c2nnc(NC(=O)Cc3cccs3)s2)c1`, the inhibition of ligand binding (at 10 µM) is 52% (inactive) and the inhibition of ligand binding (binding inhibition, at 0.1 µM) was determined as 20%.

In the case of `CCc1ccc2[nH]c(=O)c(CN(Cc3ccc4c(c3)OCO4)C(=O)c3ccco3)cc2c1`, the inhibition of ligand binding reads like this: (at 10 µM) 0% (inactive); (binding inhibition, at 0.1 µM) 62%.

Consider `O=C(CCCn1c(=S)[nH]c2ccccc2c1=O)N1CCN(c2cccc(Cl)c2)CC1`, for which the inhibition of ligand binding (at 10 µM) was 55% (inactive) and the inhibition of ligand binding (binding inhibition, at 0.1 µM) is 15%.

As to `Cc1ccccc1Nc1nnc(SCC(=O)NC(=O)NCc2ccco2)s1`, the inhibition of ligand binding (at 10 µM) was 63% (inactive) and the inhibition of ligand binding (binding inhibition, at 0.1 µM) stood at 50%.

`Nc1ncnc2c1ncn2C1CCC(CO)C(O)C1` (stereo not drawn): the inhibition of ligand binding runs as follows: (at 10 µM) 0% (inactive); (binding inhibition, at 0.1 µM) 10%.

Turning to `CCOC(=O)c1c(C)oc2c1c(C=NC1CCS(=O)(=O)C1)c(O)c1ccccc12` (stereo not drawn), the inhibition of ligand binding is 29% (inactive) (at 10 µM) and 43% (binding inhibition, at 0.1 µM).

With `Cc1c(N=Cc2ccc(O)c(Br)c2)cccc1[N+](=O)[O-]`, the inhibition of ligand binding is, setting by setting: (at 10 µM) 0% (inactive); (binding inhibition, at 0.1 µM) 23%.

`O=C(CSc1ccc(Cl)cc1)c1ccco1`: the inhibition of ligand binding (at 10 µM) was 42% (inactive) and the inhibition of ligand binding (binding inhibition, at 0.1 µM) was 65%.

In the case of `CCCCn1c(=O)[nH]c2nc3cc(N)ccc3nc2c1=O`, the inhibition of ligand binding reads like this: (at 10 µM) 4% (inactive); (binding inhibition, at 0.1 µM) 1%.

As to `O=C(Cc1cccs1)Nc1nnc(Cc2ccccc2)s1`, the inhibition of ligand binding (at 10 µM) is 33% (inactive) and the inhibition of ligand binding (binding inhibition, at 0.1 µM) turned out to be 31%.

As to `COc1ccc(C2Nc3ccccc3C(=O)N2c2ccc(F)cc2)cc1CSc1ccccn1` (stereo not drawn), the inhibition of ligand binding runs as follows: (at 10 µM) 10% (inactive); (binding inhibition, at 0.1 µM) 28%.

As to `Cc1cc(C)c(S(=O)(=O)/N=C2\C=CC(=O)C(Cl)=C2)c(C)c1`, the inhibition of ligand binding (at 10 µM) was 20% (inactive) and the inhibition of ligand binding (binding inhibition, at 0.1 µM) worked out at 7%.

`Nc1ccc2nc(-c3cc(Cl)c(N)c(Cl)c3)[nH]c2c1`: the inhibition of ligand binding is, setting by setting: (at 10 µM) 18% (inactive); (binding inhibition, at 0.1 µM) 6%.

`CCCCN(CCCC)S(=O)(=O)c1ccc(NC(=O)Cc2cccs2)cc1`: the inhibition of ligand binding was 61% (inactive) (at 10 µM) and 46% (binding inhibition, at 0.1 µM).

Regarding `COc1ccc(NC(=O)CSc2nc3ccccc3c3nc4ccccc4n23)cc1`, the inhibition of ligand binding is 23% (inactive) (at 10 µM) and 31% (binding inhibition, at 0.1 µM).

Turning to `CC1(C)CC(=O)C2=C(C1)OC(c1ccc(O)cc1)C(C#N)=C2N` (stereo not drawn), the inhibition of ligand binding by setting is: (at 10 µM) 34% (inactive); (binding inhibition, at 0.1 µM) 5%.

As for `Cc1cnc(C(=O)OCC(=O)c2csc(N3CCCCC3)n2)cn1`, the inhibition of ligand binding was 17% (inactive) (at 10 µM) and 63% (binding inhibition, at 0.1 µM).

For the compound `CC(C)(C)OC(=O)N1CCN(c2ccc(NC(=O)Cn3nnc(-c4ccccc4)n3)cc2)CC1`, the inhibition of ligand binding runs as follows: (at 10 µM) 37% (inactive); (binding inhibition, at 0.1 µM) 24%.

With `CC1(C)Cc2c(sc3c4nnnn4c4nnnn4c23)CO1`, the inhibition of ligand binding reads like this: (at 10 µM) 12% (inactive); (binding inhibition, at 0.1 µM) 21%.

On to `CCOc1ccc(CC2S/C(=N/c3ccccn3)NC2=O)cc1` (stereo not drawn), for which the inhibition of ligand binding is 8% (inactive) (at 10 µM) and 2% (binding inhibition, at 0.1 µM).

As to `Cc1cccc(N2CSC3=C(C#N)C(c4ccc(C)o4)CC(=O)N3C2)c1` (stereo not drawn), the inhibition of ligand binding was 27% (inactive) (at 10 µM) and 13% (binding inhibition, at 0.1 µM).

Take `O=c1cc(CSc2nnc(-c3cccs3)n2Cc2ccccc2)nc2sc3ccccc3n12`: the inhibition of ligand binding runs as follows: (at 10 µM) 49% (inactive); (binding inhibition, at 0.1 µM) 28%.

Take `O=C(Nc1cccc(-c2cn3cccnc3n2)c1)c1ccc2c(c1)OCO2`: the inhibition of ligand binding is, setting by setting: (at 10 µM) 22% (inactive); (binding inhibition, at 0.1 µM) 10%.

Take `COc1ccc(C2CC(c3cccs3)=NN2c2ccc(C=O)cc2)cc1` (stereo not drawn): the inhibition of ligand binding by setting is: (at 10 µM) 58% (inactive); (binding inhibition, at 0.1 µM) 38%.

Turning to `COc1cc(-c2nc3ccc4ccccc4c3c3c2CCC3)cc(OC)c1O`, the inhibition of ligand binding by setting is: (at 10 µM) 0% (inactive); (binding inhibition, at 0.1 µM) 30%.

Take `Cc1ccc2[nH]c(=O)c(C3C(C#N)=C(N)Oc4c3ccc3cccnc43)cc2c1` (stereo not drawn): the inhibition of ligand binding (at 10 µM) is 27% (inactive) and the inhibition of ligand binding (binding inhibition, at 0.1 µM) amounted to 26%.

In the case of `O=C(CSc1nc2scc(-c3ccco3)c2c(=O)n1-c1ccccc1)NCC1CCCO1` (stereo not drawn), the inhibition of ligand binding by setting is: (at 10 µM) 0% (inactive); (binding inhibition, at 0.1 µM) 21%.

With `O=C(Cn1ncc2c(=O)oc3ccccc3c21)Nc1nc2ccccc2s1`, the inhibition of ligand binding runs as follows: (at 10 µM) 7% (inactive); (binding inhibition, at 0.1 µM) 22%.

For `O=C(OC1CCCCC1)c1ccc2c(c1)C1C=CCC1C(C(=O)O)N2` (stereo not drawn), the inhibition of ligand binding is, setting by setting: (at 10 µM) 42% (inactive); (binding inhibition, at 0.1 µM) 14%.

Take `CC1(N2CCOCC2)CC2(O)C(=[N+]1[O-])CCc1nonc12` (stereo not drawn): the inhibition of ligand binding is, setting by setting: (at 10 µM) 34% (inactive); (binding inhibition, at 0.1 µM) 46%.

Regarding `CC1(C)N=C(N)N=C(N)N1c1ccc(C(=O)O)cc1`, the inhibition of ligand binding was 35% (inactive) (at 10 µM) and 21% (binding inhibition, at 0.1 µM).

`COc1ccc(OC)c(NC(=O)CSc2nc3ccccc3c3nc4ccccc4n23)c1`: the inhibition of ligand binding is, setting by setting: (at 10 µM) 26% (inactive); (binding inhibition, at 0.1 µM) 60%.

For the compound `O=Cc1ccc2oc3nc4n(c(=O)c3c(=O)c2c1)CCCS4`, the inhibition of ligand binding (at 10 µM) was 40% (inactive) and the inhibition of ligand binding (binding inhibition, at 0.1 µM) is 15%.

Consider `Oc1ccccc1C1=Nc2ccccc2N=C(c2cccs2)C1`, for which the inhibition of ligand binding is 1% (inactive) (at 10 µM) and 54% (binding inhibition, at 0.1 µM).
